# Source: PubChem BioAssay (NCATS)
# Several values for one entry are separate records, joined by “and”; a condition that tells them apart may be missing. Equal entries are not always repeated. Records with an inconclusive call do not appear. Entries that show only a call come without a potency. Activity calls are given as the source filed them. Calls come from the whole dose curve.
# What was measured:
# [1] = Primary qHTS for Huh7 cytotoxicity: counterscreen for inhibitors of MERS-S pseudotyped particle cell entry (AID 1479147)
# [2] = Primary qHTS for inhibitors of MERS-S pseudo-typed particle cell entry (AID 1479149); note: nearly all actives have a fitted effect of over 60% in size
# [3] = Primary qHTS for Vero E6 cytotoxicity: counterscreen for inhibitors of SARS-S pseudo-typed particle cell entry (AID 1479150)
# [4] = Cytotoxicity counterscreen for inhibitors of SARS-CoV-2 cell entry (AID 1645845); note: nearly all actives have a fitted effect of over 50% in size
# How it was run: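 ATP-content luminescence (ATPLite 1step, 15 min RT) read after 48 h compound exposure of Expi293F cells stably expressing human ACE2; normalized to cells-only wells and media-only wells.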
# [5] = Primary qHTS to identify inhibitors of SARS-CoV-2 cell entry (AID 1645846); details: activity change, negative = inhibition: at 57.1 µM (top of the series) unless noted; note: nearly all actives have a fitted effect of over 45% in size
# How it was run: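 Inhibition of spike-mediated entry was scored in human ACE2-transfected Expi293F cells. Particles were MLV-pseudotyped with Wuhan-Hu-1 S carrying a 19-aa C-terminal deletion; signal was luciferase after two days, scaled between spike PP and fusion-protein-free PP.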
SMILES,Potency [1],Potency [2],Potency [3],Potency [4],Potency [5],"activity change, negative = inhibition [5]"
CCCCCOC(=O)Nc1nc(=O)n([C@@H]2O[C@H](C)[C@@H](O)[C@H]2O)cc1F,inactive,inactive,inactive,inactive,,
CCCCNC(=O)NS(=O)(=O)c1ccc(C)cc1,inactive,inactive,inactive,inactive,inactive,
O=C1CCC(N2C(=O)c3ccccc3C2=O)C(=O)N1 (centres undefined),inactive,inactive,inactive,inactive,,-0.562% and -0.309%
Cc1onc(-c2ccccc2Cl)c1C(=O)N[C@@H]1C(=O)N2[C@@H]1SC(C)(C)[C@@H]2C(=O)O,inactive,inactive,inactive,inactive,,
COC(=O)N[C@H](C(=O)N[C@@H](Cc1ccccc1)[C@@H](O)CN(Cc1ccc(-c2ccccn2)cc1)NC(=O)[C@@H](NC(=O)OC)C(C)(C)C)C(C)(C)C,inactive,inactive,inactive,inactive,,
CC(C)C1CCC(C(=O)N[C@H](Cc2ccccc2)C(=O)O)CC1 (some centres undefined),inactive,inactive,inactive,inactive,,2.32% and -12.7%
COC(=O)CCc1ccc(OCC(O)CNC(C)C)cc1 (centres undefined),inactive,inactive,inactive,inactive,,-35%
Cc1cnc(C(=O)NCCc2ccc(S(=O)(=O)NC(=O)NC3CCCCC3)cc2)cn1,inactive,inactive,inactive,inactive,,3.67%
COc1cc(Cc2cnc(N)nc2N)cc(OC)c1OC,inactive,inactive,inactive,inactive,,
C=C(c1ccc(C(=O)O)cc1)c1cc2c(cc1C)C(C)(C)CCC2(C)C,inactive,inactive,inactive,inactive,,
CC1=C(C(=O)O)N2C(=O)[C@@H](NC(=O)[C@H](N)c3ccccc3)[C@H]2SC1,inactive,inactive,inactive,inactive,,-1.93%
CC(=O)OCC(CCn1cnc2cnc(N)nc21)COC(C)=O,inactive,inactive,inactive,inactive,,-14.3% and -5.75%
Cc1ncc([N+](=O)[O-])n1CCO,inactive,inactive,inactive,inactive,,-22%
Nc1nc2c(ncn2COC(CO)CO)c(=O)[nH]1,inactive,inactive,inactive,inactive,,-11.4% and -3.55%
Cc1nc2n(c(=O)c1CCN1CCC(c3noc4cc(F)ccc34)CC1)CCC[C@H]2O,inactive,inactive,inactive,inactive,,
NC(=O)c1cn(Cc2c(F)cccc2F)nn1,inactive,inactive,inactive,inactive,inactive,

SMILES,Potency [1],Potency [2],Potency [3],Potency [4],Potency [5],"activity change, negative = inhibition [5]"
CCCN(CCC)S(=O)(=O)c1ccc(C(=O)O)cc1,inactive,inactive,inactive,inactive,,-14.9%
CC#C[C@]1(O)CC[C@H]2[C@@H]3CCC4=CC(=O)CCC4=C3[C@@H](c3ccc(N(C)C)cc3)C[C@@]21C,inactive,inactive,inactive,inactive,,
CC(=O)SC[C@@H](C)C(=O)N1CCC[C@H]1C(=O)N[C@@H](Cc1ccccc1)C(=O)O,inactive,inactive,inactive,inactive,,
Cc1ccsc1C(=CCCN1CCC[C@@H](C(=O)O)C1)c1sccc1C,inactive,inactive,inactive,inactive,,-13.3%
COc1cc(C(=O)NCc2ccc(OCCN(C)C)cc2)cc(OC)c1OC,inactive,inactive,inactive,inactive,inactive,
O=NN(CCCl)C(=O)NCCCl,inactive,inactive,inactive,inactive,,
NS(=O)(=O)c1cc2c(cc1Cl)NC=NS2(=O)=O,inactive,inactive,inactive,inactive,inactive,
O=C1Cc2cc(CCN3CCN(c4nsc5ccccc45)CC3)c(Cl)cc2N1,inactive,inactive,inactive,inactive,,
Cc1ccc(S(=O)(=O)NC(=O)NN2CCCCCC2)cc1,inactive,inactive,inactive,inactive,,2.93%
CC1(C)S[C@@H]2[C@H](NC(=O)[C@H](N)c3ccccc3)C(=O)N2[C@H]1C(=O)O,inactive,inactive,inactive,inactive,,
Oc1ccc(C2CNCCc3c2cc(O)c(O)c3Cl)cc1 (centres undefined),inactive,inactive,inactive,inactive,inactive,
O=C(OC1C[C@H]2CC[C@@H](C1)[N+]21CCCC1)C(O)(c1ccccc1)c1ccccc1 (some centres undefined),inactive,inactive,inactive,inactive,,-4.34%
O=C(O)CCCc1ccccc1,inactive,inactive,inactive,inactive,inactive,
COC(=O)C(c1ccccc1Cl)N1CCc2sccc2C1 (centres undefined),inactive,inactive,inactive,inactive,inactive,
NC[C@H](O)c1ccc(O)c(O)c1,inactive,inactive,inactive,inactive,,4.91% and -20.6%
C[n+]1ccccc1/C=N/O,inactive,inactive,inactive,inactive,inactive,
